Source: PubChem (National Center for Advancing Translational Sciences (NCATS))
In the library only some 1.2% were active in any assay of this set; here they are far more common.
gsp antagonist: qHTS for Antagonists of gsp, the Etiologic Mutation Responsible for Fibrous Dysplasia/McCune-Albright Syndrome: qHTS. gsp-mutant cells, cAMP HTRF, 30 min. Potency, µM (series often up to 76.9 µM), inactives show at the highest dose activity change, negative = inhibition, usual class: inhibitors. hit rate 0.4% among 340,000; calls by dose curve; cell line not stated here;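 further: intracellular cAMP measured with PDE inhibitor Ro 20-1724 present during compound exposure; potency means the concentration at half of the fitted maximal effect; on the % scale 0 is the no-effect control and ±100 the full control effect; nearly all actives have a fitted effect of over 65% in size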
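HTRF cAMP measurement after 30 min RT detection following 30 min, 37C compound treatment alongside […] (added as 300 uM solution) in G418-selected cells seeded at 2000/well and grown 16–24 h.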
Akt phos inh: HTS Assay for Inhibitors of Akt Phophorylation: Primary Screen; Neuro2A IGF-stimulated pAkt S473 HTRF, 20 min; stronger effect = lower value; activity change, % for hits at 50 µM; hit rate 0.32% among 360,000; in the data active means activity change below about -80%; inconclusive means mostly about -51% to -80%; further: on the % scale 0 is the no-effect control and ±100 the full control effect
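Neuro2A cells (4,500/well, DMEM with 0.5% FBS) were treated with compound at a single 50 µM final concentration, stimulated with 6 nM IGF for 20 min at 37 °C, and lysed. Phospho-Akt Ser473 was read by HTRF as 665/615 ratio ×10^4.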
RXFP1 antagonist: qHTS Assay for Antagonists of the Relaxin Receptor RXFP1; Relaxin receptor 1 (Homo sapiens), Q9HBX9; HEK293-RXFP1, relaxin-stimulated cAMP HTRF, 30 min; stronger effect = lower value; activity change, negative = inhibition, % at 57.5 µM; hit rate 0.59% among 350,000; AID 1259400, 2018;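 active means activity change of -60% or lower, but not beyond a set lower limit; inconclusive means change between -60% and -40%, or beyond the set limit; inactive means change above -40%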; further: on the % scale 0 is the no-effect control and ±100 the full control effect
Target sequence (Q9HBX9 whole entry, looked up): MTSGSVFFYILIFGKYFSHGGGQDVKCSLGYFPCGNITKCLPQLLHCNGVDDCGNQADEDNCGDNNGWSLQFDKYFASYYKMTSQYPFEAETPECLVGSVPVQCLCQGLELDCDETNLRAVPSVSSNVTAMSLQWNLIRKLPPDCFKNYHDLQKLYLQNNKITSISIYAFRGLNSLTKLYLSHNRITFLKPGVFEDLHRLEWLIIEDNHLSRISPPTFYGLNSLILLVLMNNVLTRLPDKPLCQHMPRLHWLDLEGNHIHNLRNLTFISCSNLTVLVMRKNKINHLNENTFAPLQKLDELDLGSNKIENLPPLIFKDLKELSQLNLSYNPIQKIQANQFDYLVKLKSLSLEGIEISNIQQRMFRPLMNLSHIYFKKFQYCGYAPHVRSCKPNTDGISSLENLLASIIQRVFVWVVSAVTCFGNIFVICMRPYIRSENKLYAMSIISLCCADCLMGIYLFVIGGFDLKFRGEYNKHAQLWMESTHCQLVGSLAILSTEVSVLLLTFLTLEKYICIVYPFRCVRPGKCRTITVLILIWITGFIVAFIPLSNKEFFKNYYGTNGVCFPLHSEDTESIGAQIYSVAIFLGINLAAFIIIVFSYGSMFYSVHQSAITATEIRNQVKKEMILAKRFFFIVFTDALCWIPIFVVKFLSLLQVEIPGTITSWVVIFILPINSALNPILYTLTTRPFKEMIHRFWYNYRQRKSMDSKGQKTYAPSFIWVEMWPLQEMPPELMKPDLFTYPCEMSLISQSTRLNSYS
gsp agonist: qHTS for Agonist of gsp, the Etiologic Mutation Responsible for Fibrous Dysplasia/McCune-Albright Syndrome: qHTS; gsp mutant cells, cAMP HTRF, 30 min; Potency, µM (highest dose often 76.9 µM), for inactives: top-dose activation (cAMP increase), most hits filed as activators; hit rate 0.13% among 340,000; AID 624287, 2012; active means well fitted activation curve with a large enough effect; inconclusive means small, poorly fitted or top-dose-only effect, or another doubt; inactive means no such curve, though single readings can be large or run the other way; cell line not stated here;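 further: phosphodiesterase inhibitor Ro 20-1724 added with compounds to block cAMP breakdown; potency means the concentration at half of the fitted maximal effect; nearly all actives have a fitted effect of over 60% in size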
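Cells in DMEM/10% FBS with G418 were pretreated with compounds in DMSO plus […] (300 uM stock) for 30 min at 37C. cAMP was measured by HTRF (cAMP-d2 plus anti-cAMP antibody-K) after 30 min at room temperature.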
RXFP1 ag: qHTS Assay for Agonists of the Relaxin Receptor RXFP1; Relaxin receptor 1 (Homo sapiens), Q9HBX9; HEK293T-RXFP1 cAMP TR-FRET, 30 min; response scale: percent of porcine relaxin response, buffer zero; Potency, µM (highest dose often 57.5 µM), for inactives: at the top dose activation, usual class: activators; hit rate 0.3% among 370,000; AID 2676, 2010; active means well fitted activation curve with a large enough effect; inconclusive means small, poorly fitted or top-dose-only effect; further: potency means the concentration at half of the fitted maximal effect; on the % scale 0 is the no-effect control and ±100 the full control effect; nearly all actives have a fitted effect of over 60% in size
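cAMP rise read by TR-FRET after 30 min, 37C compound exposure (up to 58 uM) in RXFP1-transfected HEK293 cells with Ro 20174 present. EC50 from Hill-equation fits, with 29 nM porcine relaxin as 100% and buffer as basal.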
* = called active by the depositor; i = inactive; u = inconclusive; x = not tested or not shown; [ ] = another dose, or the depositor's remark.

SMILES	gsp antagonist	Akt phos inh	RXFP1 antagonist	gsp agonist	RXFP1 ag
Cc1nn(CCc2nn[nH]n2)c2nc(-c3ccc(Br)cc3)cc(C(F)(F)F)c12	-2.0%	i	3.3	64.8%[15.4 µM]	14.1µM*
CCCS(=O)(=O)c1ncc(Cl)c(C(=O)N(Cc2ccccc2)Cc2ccco2)n1	x	x	u	x	-2.1%
N#Cc1c(-c2cccc(F)c2)cc(-c2ccccc2)nc1Br	28.7%	-93.5%*	1.7	u	u
O=C(NC1CCCC1)c1cc2cc(Br)ccc2o1	7.7%	i	-0.3	2.51µM*	1.0%
C=CCn1c(=O)[nH]c2cc(C(=O)N3CCN(c4ccc(C(C)=O)cc4)CC3)ccc2c1=O	-23.5%	i	23.9	-21.2%	2.7%
COC(=O)CCc1c(C)c(C(=O)c2ccc(F)cc2)c2ccccn12	-22.2%	i	-2.0	8.4%[15.4 µM]	25.5%
COc1ccc(CNC(=O)c2cc3c(=O)n4cccc(C)c4nc3n(CC3CCCO3)c2=N)cc1 (centres undefined)	5.3%	i	10.5	2.24µM*	u
CCn1c2ccccc2c2cc(/C=N/NC(=O)c3cc(O)cc(O)c3)ccc21	u	i	-83.0*	-2.7%[15.4 µM]	3.8%
CSc1nc(SCC(=O)NCc2ccco2)c2c3c(sc2n1)COC(C)(C)C3	18.1%	i	-15.8	-0.8%	11.6%
CC(C)C(=O)Nc1cccc(C2CN3CCSC3=N2)c1 (centres undefined)	x	x	10.3	x	x
O=C(c1ccc([N+](=O)[O-])cc1)N1c2ncnn2C2(CCCCC2)[C@@H]2CCCC[C@@H]21	x	x	-3.8	x	4.1%
O=[n+]1c2c(n([O-])c3cc(F)c(N4CCCC4)cc31)CCCC2	1.7%	i	4.5	24.0%	2.0%
CSc1ccc(CCNC(=O)CCc2nnc3ccc(N4CCCCC4)nn23)cc1	3.2%	i	x	20.8%	8.0%
COc1ccc(-c2nnc(SCC(=O)Nc3cccc(C(F)(F)F)c3)nc2-c2ccc(OC)cc2)cc1	x	x	-16.8	x	-0.9%
Cn1c(=O)c2c(nc(N3CCOCC3)n2CC(=O)C23CC4CC(CC(C4)C2)C3)n(C)c1=O	-8.5%	i	-0.4	0.0%	4.4%
O=C(NC(Nc1ncc(S(=O)(=O)c2ccc([N+](=O)[O-])cc2)s1)(C(F)(F)F)C(F)(F)F)c1ccc(Cl)cc1	35.5µM*	i	-36.0	4.1%[15.4 µM]	-3.2%
Clc1ccc(OCCCNCc2ccccc2)c(Br)c1	7.2%	i	-76.7*	-57.0%	-2.4%
CC(=O)Nc1cc(C(=O)N2CCCC2)ccc1Sc1ccc(C)cc1	20µM*	i	-15.1	17.0%	3.6%
Oc1ccc(Nc2nc(-c3ccccc3)nc3ccccc23)cc1	-10.4%	i	-76.6*	5.4%[15.4 µM]	-1.4%
COc1ccc(CCNS(=O)(=O)c2cc3c4c(c2)C(C)C(=O)N4CCC3)cc1OC (centres undefined)	-5.2%	i	-91.9*	-11.3%	-0.6%
Cc1cccc(NC(=O)c2cc(NC(=O)C3CCCCC3C(=O)O)ccc2N2CCCCC2)c1 (centres undefined)	35.5µM*	i	1.7	-37.5%	-0.6%
CC(CC(=O)N1CCN(c2cccc(Cl)c2)CC1)S(=O)(=O)c1ccc2c(c1)NC(=O)CO2 (centres undefined)	28.2µM*	i	-12.7	-19.6%	0.9%
COC(=O)C1C(=O)c2c([nH]c(C(=O)OC3CCCC3C)c2C)CC1C (centres undefined)	-23.2%	i	-62.7*	-42.0%	1.1%
Cc1ccc(-c2nc3cc(N)ccc3o2)c(C)c1	16.4%	i	2.1	31.6µM*	17.4%
CC(C)C[C@H](NC(=O)N1CCn2c1nc1ccccc12)C(=O)NC1CCCCC1	10.6%	i	-66.9*	38.1%	0.6%
SMILES	gsp antagonist	Akt phos inh	RXFP1 antagonist	gsp agonist	RXFP1 ag
CCOC(=O)N1CCN(C(=O)CN(Cc2ccccc2)S(C)(=O)=O)CC1	4.0%	i	-20.8	25.5%	2.8%
COc1cccc(C2CC(=O)Nc3c2c(=O)n(C)c2nc4ccccc4n32)c1OC (centres undefined)	x	x	x	x	-2.2%
N[C@@H](CCC(=O)N[C@@H](CS)C(=O)NCC(=O)O)C(=O)O	x	x	-2.7	x	x
CCOC(=O)c1ccc(Nc2c(-c3ccc(N(C)C)cc3)nc3nc[nH]n23)cc1	x	x	-8.5	x	2.2%
COc1ccc(N2CCN(C(=O)c3cc4c(C)nc5ccccc5c4o3)CC2)cc1	u	i	-76.3*	u	-0.3%
O=[N+]([O-])c1ccccc1CSc1nnc2ccccn12	8.7%	i	-8.0	27.5%[15.4 µM]	5.0%
CCOC(=O)c1sc(NC(=O)c2c(OC)cccc2OC)nc1C	-8.6%	-119.0%*	2.2	0.4%	0.3%
CC(C)(C)c1ccc(OCC(O)CN2CCN(C(=O)c3ccccc3)CC2)cc1 (centres undefined)	-1.4%	i	-2.7	3.0%	0.4%
Cc1cc(C)n(-c2nc(Nc3ccccc3C)nc(-n3nc(C)cc3C)n2)n1	x	x	x	x	1.2%
O=C(CP(=O)(c1ccccc1)c1ccccc1)N/N=C/c1cc(Br)cc(Br)c1O	-26.9%	i	-70.9*	1.8%[15.4 µM]	3.3%
c1ccc(-c2cnnc(SCc3cn4cccnc4n3)n2)cc1	12.6%	-112.2%*	-7.2	u	11.0%
CC(=O)Nc1c(C(=O)Nc2cccc(C)c2)nnn1-c1ccc(C)cc1	x	x	x	x	2.8%
S=c1[nH]cc(Oc2ccc(Cl)cc2Cl)c(=S)[nH]1	-4.1%	i	22.8	20µM*	x
CCc1nnc(NC(=O)c2nc(S(=O)(=O)Cc3ccc(C)cc3)ncc2Cl)s1	28.2µM*	i	-24.6	-8.2%[15.4 µM]	-0.1%
O=C(/C=C/c1ccc([N+](=O)[O-])cc1)c1ccco1	4.3%	i	-2.9	1.4%	0.6%
O=C(OCC(=O)c1ccc[nH]1)c1ccc(Cl)c(Cl)c1	8.6%	i	-87.1*	12.2%	x
Cc1cc2c(cc3c(SCc4ccc(Cl)cc4)nnc(C)n32)o1	x	x	-0.7	x	14.1µM*
CCC(C(=O)NCCCc1ccccc1)n1nc(C)c2c(C)n(-c3ccccc3)nc2c1=O (centres undefined)	-18.0%	i	-61.6*	9.9%	-0.4%
COc1ccc2nc(SCc3nc(N)nc(Nc4ccccc4)n3)[nH]c2c1	26.3%	-101.5%*	-1.4	18.3%	1.0%
COC(=O)c1sc(N2C(=O)C(O)=C(C(=O)c3ccc(C)o3)C2c2ccc(F)cc2)nc1C (centres undefined)	11.6%	i	-12.0	u	8.91µM*
Cc1ccc(-c2noc(C3CCCN(C(=O)c4c(F)cccc4F)C3)n2)cc1 (centres undefined)	u	i	-12.7	7.8%	-0.7%
Cc1[nH]n(-c2ccccc2)c(=O)c1/C=C1/C=c2ccccc2=N1	8.6%	i	2.1	18.2%[15.4 µM]	1.0%
CCOC(=O)/C(C#N)=C/c1ccc(-c2ccc(C)cc2)o1	x	x	-11.4	x	-1.7%
CCCCn1c(C)cc2c(c1=O)C1O[C@](c3ccc(OC)cc3)(Cc3cc(OC)c(OC)cc31)O2	x	x	x	x	-0.3%[11.5 µM]
